The supplement of paper PMC6555819

How the values were obtained:
Test in all cases: PBM binding z-score (relative to random genomic background probes); higher = stronger binding; sequences stand for … in GC…GCGATTGACAGCGTAGAATGAAGG
[1] = test system: FXR:RXRa (NR concentration 270 nM, RXRa partner concentration 90 nM)
Method in brief: (§1)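 The probes on custom Agilent 4×180K protein-binding microarrays were double-stranded, with 34-nt variable regions bearing direct-repeat seeds, single-nucleotide variants, half-site ablations and random human genomic background sequences. Incubation lasted 1 h with ligand-free nuclear receptor dimers in PBS pH 7.4, 2% milk, 0.02% Triton X-100, 1 mM DTT, 0.2 mg/mL BSA and 0.4 mg/ml salmon testes DNA. Antibodies against each partner (one per run) detected bound dimers, and fluorescence scans were regression-normalized. Binding z-scores take the random background probes as reference.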

[2] = test system: LXRa:RXRa (NR concentration 270 nM, RXRa partner concentration 90 nM)
Method in brief: as §1

[3] = test system: LXRa homodimer (NR concentration 270 nM)
Method in brief: as §1

[4] = test system: LXRb:RXRa (NR concentration 270 nM, RXRa partner concentration 90 nM)
Method in brief: as §1

[5] = test system: LXRb homodimer (NR concentration 270 nM)
Method in brief: as §1

[6] = test system: PPARa:RXRa (NR concentration 270 nM, RXRa partner concentration 90 nM)
Method in brief: as §1

[7] = test system: PPARg:RXRa (NR concentration 180 nM, RXRa partner concentration 90 nM)
Method in brief: as §1

[8] = test system: PPARg:RXRa 270nM:90nM, anti-RXR (NR concentration 270 nM, RXRa partner concentration 90 nM)
Method in brief: as §1

[9] = test system: PPARg:RXRa 30nM:10nM, anti-RXR (NR concentration 30 nM, RXRa partner concentration 10 nM)
Method in brief: as §1

[10] = test system: PPARg:RXRa 90nM:30nM, anti-RXR (NR concentration 90 nM, RXRa partner concentration 30 nM)
Method in brief: as §1

[11] = test system: PPARg:RXRa DBDmut IVT, anti-RXR (DBD mutation: RXRa K156A/R161A, NR concentration 270 nM, RXRa partner concentration 90 nM)
Method in brief: as §1

[12] = test system: PPARg:RXRa IVT, anti-PPARg (NR concentration 270 nM, RXRa partner concentration 90 nM)
Method in brief: as §1

[13] = test system: PPARg DBDmut:RXRa IVT, anti-PPARg (DBD mutation: PPARg1 K132A/R137A, NR concentration 270 nM, RXRa partner concentration 90 nM)
Method in brief: as §1

[14] = test system: PPARg DBDmut IVT, anti-PPARg (DBD mutation: PPARg1 K132A/R137A, NR concentration 270 nM)
Method in brief: as §1

[15] = test system: PPARg homodimer (NR concentration 180 nM)
Method in brief: as §1

[16] = test system: PXR:RXRa (NR concentration 270 nM, RXRa partner concentration 90 nM)
Method in brief: as §1

[17] = test system: PXR homodimer (NR concentration 270 nM)
Method in brief: as §1

[18] = test system: RARa:RXR (NR concentration 270 nM, RXRa partner concentration 90 nM)
Method in brief: as §1

[19] = test system: RARa homodimer (NR concentration 270 nM)
Method in brief: as §1

[20] = test system: RARb:RXRa (NR concentration 270 nM, RXRa partner concentration 90 nM)
Method in brief: as §1

Work on GCAGACAGGTGAGACGCAGGTAACTCAGGGTGGC yielded a PBM binding z-score [1] of -0.153, a PBM binding z-score [2] of -0.129 and a PBM binding z-score [3] of -0.774. It also gave a PBM binding z-score [4] of -0.355, a PBM binding z-score [5] of -1.18 and a PBM binding z-score [6] of 0.164. For the same sequence, the PBM binding z-score [7] was 0.374, the PBM binding z-score [8] was -0.0915 and the PBM binding z-score [9] was -0.758. The PBM binding z-score [10] was -0.532, the PBM binding z-score [11] was 0.0725 and the PBM binding z-score [12] was 0.0836. It also gave a PBM binding z-score [13] of -0.435, a PBM binding z-score [14] of -0.858 and a PBM binding z-score [15] of -0.513. The PBM binding z-score [16] was -0.282, the PBM binding z-score [17] was -0.385 and the PBM binding z-score [18] was 0.154. The PBM binding z-score [19] was -0.0204 and the PBM binding z-score [20] was 0.422.

Sequence TGGCCTAGGTCATTGGGCCAGTATAGTACGCATC has a PBM binding z-score [1] of 4.33, a PBM binding z-score [2] of 2.98 and a PBM binding z-score [3] of -0.242. For the same sequence, the PBM binding z-score [4] was 1.44, the PBM binding z-score [5] was -0.839 and the PBM binding z-score [6] was 3.79. It also gave a PBM binding z-score [7] of 3.3, a PBM binding z-score [8] of 3.34 and a PBM binding z-score [9] of 0.438. The PBM binding z-score [10] was 2.2, the PBM binding z-score [11] was 1.95 and the PBM binding z-score [12] was 3.78. The PBM binding z-score [13] was -0.594, the PBM binding z-score [14] was -1.26 and the PBM binding z-score [15] was 1.98. The PBM binding z-score [16] was 1.4, the PBM binding z-score [17] was -0.797 and the PBM binding z-score [18] was 1.97. For the same sequence, the PBM binding z-score [19] was -0.131 and the PBM binding z-score [20] was 3.72.

TCTGCTAGGTTAGTTGGTCAGCTAACGAGCTGCC showed a PBM binding z-score [1] of -0.522, a PBM binding z-score [2] of -0.402 and a PBM binding z-score [3] of -0.882. It also gave a PBM binding z-score [4] of -0.708, a PBM binding z-score [5] of -0.0822 and a PBM binding z-score [6] of 0.052. It also gave a PBM binding z-score [7] of -0.648, a PBM binding z-score [8] of 0.707 and a PBM binding z-score [9] of 0.944. The PBM binding z-score [10] was 0.973, the PBM binding z-score [11] was 1.37 and the PBM binding z-score [12] was 1.5. For the same sequence, the PBM binding z-score [13] was -0.266, the PBM binding z-score [14] was -0.918 and the PBM binding z-score [15] was -1.12. The PBM binding z-score [16] was -0.398, the PBM binding z-score [17] was -1.1 and the PBM binding z-score [18] was -0.512. The PBM binding z-score [19] was -1.39 and the PBM binding z-score [20] was 0.525.

In the case of GGTACGAGGGCAAGTTGATAGCAGAGTTTGATGG, the PBM binding z-score [1] is reported as 0.998, the PBM binding z-score [2] is reported as 0.455 and the PBM binding z-score [3] is reported as -0.268. It also gave a PBM binding z-score [4] of 0.434, a PBM binding z-score [5] of -0.129 and a PBM binding z-score [6] of 1.02. For the same sequence, the PBM binding z-score [7] was 0.722, the PBM binding z-score [8] was 0.456 and the PBM binding z-score [9] was -0.104. The PBM binding z-score [10] was 0.235, the PBM binding z-score [11] was 2.1 and the PBM binding z-score [12] was 1.59. It also gave a PBM binding z-score [13] of -0.734, a PBM binding z-score [14] of -1 and a PBM binding z-score [15] of 0.42. It also gave a PBM binding z-score [16] of 1.06, a PBM binding z-score [17] of 0.796 and a PBM binding z-score [18] of 0.502. It also gave a PBM binding z-score [19] of 0.101 and a PBM binding z-score [20] of 2.75.

For TCGAGTAGCTTACCAATGGGGCATTCAGCTTTCT, the PBM binding z-score [1] was -0.38, the PBM binding z-score [2] was -0.514 and the PBM binding z-score [3] was -0.884. It also gave a PBM binding z-score [4] of 0.00146, a PBM binding z-score [5] of -1.08 and a PBM binding z-score [6] of -0.152. The PBM binding z-score [7] was -0.423, the PBM binding z-score [8] was -0.0428 and the PBM binding z-score [9] was 0.616. The PBM binding z-score [10] was 0.411, the PBM binding z-score [11] was 1.07 and the PBM binding z-score [12] was -0.175. The PBM binding z-score [13] was -1.01, the PBM binding z-score [14] was -0.741 and the PBM binding z-score [15] was -0.629. It also gave a PBM binding z-score [16] of -0.456, a PBM binding z-score [17] of -1.19 and a PBM binding z-score [18] of -0.333. It also gave a PBM binding z-score [19] of -1.4 and a PBM binding z-score [20] of -0.426.

Sequence GGAACGAGGGCAAGTTGATAGAAGAGTTTGATGG has a PBM binding z-score [1] of 0.705, a PBM binding z-score [2] of 0.396 and a PBM binding z-score [3] of -0.176. It also gave a PBM binding z-score [4] of 0.213, a PBM binding z-score [5] of -0.242 and a PBM binding z-score [6] of 1.41. It also gave a PBM binding z-score [7] of 1.29, a PBM binding z-score [8] of 0.969 and a PBM binding z-score [9] of 0.173. For the same sequence, the PBM binding z-score [10] was 0.351, the PBM binding z-score [11] was 3.6 and the PBM binding z-score [12] was 2.75. The PBM binding z-score [13] was -0.45, the PBM binding z-score [14] was 0.0544 and the PBM binding z-score [15] was 0.482. For the same sequence, the PBM binding z-score [16] was 0.801, the PBM binding z-score [17] was 0.693 and the PBM binding z-score [18] was 0.45. The PBM binding z-score [19] was 0.336 and the PBM binding z-score [20] was 2.64.

Sequence ATAGACAGGTGAGTGAAGGTAACTCAGCTGGACG has a PBM binding z-score [1] of 0.729, a PBM binding z-score [2] of 0.567 and a PBM binding z-score [3] of -0.416. It also gave a PBM binding z-score [4] of -0.043, a PBM binding z-score [5] of 0.00945 and a PBM binding z-score [6] of 0.437. For the same sequence, the PBM binding z-score [7] was 0.69, the PBM binding z-score [8] was 0.369 and the PBM binding z-score [9] was 0.155. It also gave a PBM binding z-score [10] of 0.444, a PBM binding z-score [11] of -0.0175 and a PBM binding z-score [12] of 0.973. It also gave a PBM binding z-score [13] of 0.246, a PBM binding z-score [14] of 0.208 and a PBM binding z-score [15] of 0.132. The PBM binding z-score [16] was 0.352, the PBM binding z-score [17] was 0.0205 and the PBM binding z-score [18] was 0.959. It also gave a PBM binding z-score [19] of -0.0264 and a PBM binding z-score [20] of 0.603.

TAGCCTAGGTCCGATCGGGCCAGTATACGCTATA gave a PBM binding z-score [1] of -1.62, a PBM binding z-score [2] of -1.4 and a PBM binding z-score [3] of -0.978. It also gave a PBM binding z-score [4] of -1.3, a PBM binding z-score [5] of -1.45 and a PBM binding z-score [6] of -0.907. It also gave a PBM binding z-score [7] of -0.184, a PBM binding z-score [8] of -1.28 and a PBM binding z-score [9] of -1.09. It also gave a PBM binding z-score [10] of -1.31, a PBM binding z-score [11] of -1.07 and a PBM binding z-score [12] of -0.553. It also gave a PBM binding z-score [13] of -0.601, a PBM binding z-score [14] of -1.51 and a PBM binding z-score [15] of -1.58. It also gave a PBM binding z-score [16] of -1.01, a PBM binding z-score [17] of -1.16 and a PBM binding z-score [18] of -1.17. For the same sequence, the PBM binding z-score [19] was -1.53 and the PBM binding z-score [20] was -1.
